Sa ugtP lethal = compounds lethal to S. aureus RN4220 ugtP deletion mutant. OD600 growth, 16 h. growth inhibition, % (test concentration not listed). 0.54% of 330,000 active. AID 1259309; in the data active means growth inhibition above about 68%;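 further: plate controls were untreated wells for no effect and antibiotic for full effect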
Y pestis TopoI = Y. pestis Topo-I inhibition via cleavage products; Y. pestis Topo-I cleavage product accumulation, plate reader; 0.064% of 360,000 active; AID 504884; activity, % at 10 µM; in the data active means activity above about 50%, passing the limit was not always enough; inconclusive means no clear call, values can overlap the other calls
PfHsp40 rescue = rescue of PfHsp40-mediated yeast toxicity; 0.68% of 340,000 active; growth rescue, % at 12.5 µM; S. cerevisiae expressing PfHsp40, growth rescue, ATP luminescence; in the data active means growth rescue above about 28%, passing the limit was not always enough; inconclusive means no clear call, values can overlap the other calls;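 further: yeast W303a lacking pdr1 and pdr3 grown in galactose medium; growth measured after three days at 30 °C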
Sa RN4220 lethal = S. aureus RN4220 growth inhibition | OD600, 16 h | inhibition, % (no concentration beside the values) | 0.33% of 330,000 active | AID 1259311; in the data active means inhibition above about 85%;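 further: plate controls were untreated cells for no effect and reference antibiotic for full effect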
PrP UTR inh = suppresses PrP 5' UTR mRNA reporter expression. 0.35% of 340,000 active. cell-based PrP 5' UTR mRNA reporter, plate reader. AID 488862. inhibition, % (test concentration not listed); in the data active means inhibition above about 52%; further: 0 = median of the neutral control wells
BJeLR viability = BJeLR cell viability loss | BJeLR (HRASV12) viability, CellTiter-Glo ATP luminescence, 48 h | inhibition, % (concentration not given with the values) | 0.17% of 300,000 active | AID 1554; in the data active means inhibition above about 50%; inconclusive means no clear call, values can overlap the other calls
* = called active by the depositor; ? = inconclusive; . = not tested or not shown. Sampled rows, rich in hits. Any-hit rate of the full collection: about 1.4%.

SMILES	Sa ugtP lethal	Y pestis TopoI	PfHsp40 rescue	Sa RN4220 lethal	PrP UTR inh	BJeLR viability
Oc1ccc(Br)cc1-c1nc2cnccn2c1NC1CCCCC1	-17.5	9.6	93.8*	-10.2	-17.4	-6.8
N=C1CCCN1CC(=O)c1ccc(Br)cc1	2.6	-1.9	45.6*	0.7	-11.0	-1.8
O=C(Nc1ccc(Br)c(C(F)(F)F)c1)c1ccccc1	-23.2	-7.5	644.4*	0.6	-47.2	-12.8
CCN1C(=O)C2C(c3ccc(Cl)cc3)N3C(=O)CN(CC4CC4)C(=O)[C@@]3(Cc3ccccc3)C2C1=O (stereo partly drawn)	3.6	.	.	7.4	.	.
CC(C)C1C=C(C(=O)O)OC(OCCCCO)C1 (stereo not drawn)	-2.1	.	.	1.7	.	.
CC[C@@]12C(=O)N(c3cccc(Br)c3)C(=O)N1C(c1ccc(Br)cc1)C1C(=O)N(C(C)(C)C)C(=O)C12 (stereo partly drawn)	-39.8	.	.	-0.2	.	.
COC(=O)CN1C(=O)C2C(C=Cc3ccccc3)N3C(=O)CN(Cc4ccccc4)C(=O)[C@@]3(C)C2C1=O (stereo partly drawn)	10.1	.	.	8.3	.	.
Cc1nc2ccc(NC(=O)c3cccs3)cc2s1	24.6	0.3	37.1*	1.9	-50.6	3.5
COC(=O)C1=C(c2ccccc2OCc2ccccc2)CC2CCC1N2C(=O)NCc1ccc(OC)c(OC)c1 (stereo not drawn)	-6.8	.	.	-0.6	.	.
CCOC(=O)/C(=C\c1ccccc1)C(=O)c1cc(C(C)=O)c(Nc2ccccc2)s1	5.8	0.9	0.8	-1.5	-43.7	6.0
Cc1cc(C)cc(NC(=O)COC(=O)CCCNC(=O)c2ccc(Cl)cc2)c1	98.7*	20.0	-0.2	-3.8	-13.6	4.6
CCOC(=O)C(O)(c1ccc(NC(=S)NC(=O)c2ccc(Cl)cc2Cl)c(C)c1)C(F)(F)F (stereo not drawn)	44.9	-6.6	1.8	9.4	-7.4	-12.2
Cn1c(SCc2ccccc2Cl)nc2ccccc21	27.1	20.5	1.7	5.3	-120.4	3.2
NC(=O)C(Cc1cc2ccccc2s1)NC(=O)C1CC2(CC(c3cccc(NC(=O)C4CCC(=O)N4)c3)=NO2)CN1C(=O)C=Cc1c(F)cccc1Cl (stereo not drawn)	-8.1	.	.	2.3	.	.
CCCOc1ccc(C(=O)NNC(=S)NC(=O)c2ccco2)cc1	89.5*	0.7	108.1*	86.8*	-26.1	12.0
CCOC(=O)C1C2COc3cc(OC)ccc3C2N2C(=O)c3ccc(C)cc3NC(=O)[C@@]12C (stereo partly drawn)	-1.0	.	.	5.2	.	.
COc1cc2nc(N3CCN(c4cc(C)ccc4C)CC3)nc(N)c2cc1OC	-4.3	-27.4	-1.3	17.3	5.1	18.8
Oc1[nH]c2ccccc2c1C=Nc1nccs1	-1.4	.	.	8.7	.	.
CC(C)CC1NC(=O)c2cc3ccccc3cc2-n2c1nc1cc(Cl)ccc1c2=O (stereo not drawn)	.	53.6*	.	.	.	.
COc1ccc2sc(-c3ccccc3OC)c(-c3ccc(OCCN(C)C)cc3)c2c1	88.0*	-21.9	-0.9	1.9	-14.8	.
Cc1ccccc1C(=O)O/N=C(\N)c1ccc([N+](=O)[O-])cc1	1.9	-5.7	0.9	1.9	-57.9	-19.7
CCCc1nnc(NC(=O)c2c(O)c3cccc4c3n(c2=O)CCC4)s1	95.7*	.	.	88.4*	.	-19.8
CC(C)(C)OC(=O)NCCCCCNC(=O)c1nc[nH]c1C(=O)NCCCCCNC(=O)OC(C)(C)C	0.6	15.5	44.9*	5.5	-0.1	.
CC(C)COC(=O)c1cccc2c1-c1ccccc1C2=NO	96.3*	.	.	-4.1	.	.
COc1cccc(-c2cc(C(F)(F)F)nc(N3CCC(C)CC3)n2)c1	94.4*	17.4	-1.5	-1.6	-7.3	-6.4
SMILES	Sa ugtP lethal	Y pestis TopoI	PfHsp40 rescue	Sa RN4220 lethal	PrP UTR inh	BJeLR viability
O=C(NCCNC(=O)c1ccccn1)c1ccc(Cl)cc1	8.4	-4.1	-1.4	-3.7	-4.6	1.9
CCN(CC)c1ccc(C=C2NC(=O)NC2=O)cc1	-5.4	.	.	1.0	.	.
CCOc1cc(/C=C/c2nc3cc(C)c(C)cc3s2)ccc1OCC(=O)N1CCOCC1	-5.1	23.9	1.3	8.5	-19.5	6.0
Cc1cc(Cl)n2c(nc3ccccc32)c1C#N	72.6	10.5	2.3	60.6	24.5	61.2*
CC(C)c1ccc(/C=C(\c2nc3ccccc3[nH]2)S(=O)(=O)c2ccccc2)cc1	7.4	3.8	0.6	31.6	-8.1	6.7
Cc1ccc(-c2cnc(-c3ccncc3)o2)cc1	7.5	5.3	0.5	9.8	-40.5	4.3
C#CCOCCOCCOCCNc1nc(N2CCN(C(=O)Cn3cc(CC(C)O)nn3)CC2)nc(N2CCN(C(=O)C(CCCCN)n3cc(CCCC)nn3)CC2)n1 (stereo not drawn)	-2.2	.	.	4.3	.	.
C#CCOCCOCCOCCNc1nc(N2CCN(C(=O)C(C)n3cc(CCCN=C(N)N)nn3)CC2)nc(N2CCN(C(=O)C(C)n3cc(CCCN=C(N)N)nn3)CC2)n1 (stereo not drawn)	3.2	.	.	3.3	.	.
COc1ccc(/C=C2\COc3ccccc3C2=O)cc1OC	6.3	27.0	2.0	24.4	-13.0	-3.0
O=C(Sc1ccc(Cl)cc1)c1ccccn1	84.3*	1.9	21.7	-1.0	-27.9	1.4
FC(F)(F)c1ccc(Cl)c(NC(=S)N/N=C/c2ccccc2C(F)(F)F)c1	.	-1.2	0.0	.	-6.4	-12.1
Cc1ccc(C2CC=C(C(=O)O)C(c3ccc(F)cc3)N2S(=O)(=O)c2ccc(C)cc2)cc1 (stereo not drawn)	24.2	.	.	21.4	.	.
CC=CC(=O)N1CC2(CC(c3cccc(NC(=O)CC(c4ccccc4)c4ccccc4)c3)=NO2)CC1C(N)=O (stereo not drawn)	1.4	.	.	1.5	.	.
N#CC1C(=N)Cc2ccccc2-c2ccccc21 (stereo not drawn)	4.8	-0.5	39.3*	6.6	-4.9	.
NS(=O)(=O)c1ccc(Nc2c([N+](=O)[O-])cncc2[N+](=O)[O-])cc1	89.8*	-13.0	-0.7	96.4*	-3.5	-5.7
CCOc1ccc(/C=C2/SC(=O)NC2=S)cc1	100.4*	-7.7	18.0	66.0	-23.2	-3.0
O=C(CCCNC(=O)c1ccc(Cl)cc1)OCc1cccc(Br)c1	2.5	25.3	277.2*	-0.8	-15.0	-0.8
O=C(Nc1ccc2oc(-c3ccncc3)nc2c1)c1ccc([N+](=O)[O-])o1	77.2	-4.9	0.9	99.5*	-15.8	-4.3
CCCOc1ccc2oc(=O)c3c(c2c1)CCCN3C(=O)CN1CCc2ccccc2C1	85.8*	7.2	-0.4	9.9	7.0	.
CCN(CC)C(=O)C(=Cc1cccc([N+](=O)[O-])c1)NC(=O)c1ccco1	-4.6	.	.	2.3	.	.
Cc1cc(NCc2ccccn2)n2nc(C)c(-c3ccc(Cl)cc3)c2n1	-18.3	7.9	8.2	1.1	-16.7	1.7
CCOC1OC(C(=O)N2CCCCCCC2)=CC(c2csc3ccccc23)C1CCCO (stereo not drawn)	-6.7	.	.	3.2	.	.
CCOC(=O)C1=C(c2ccccc2)c2ccccc2OC1C(=O)OCC (stereo not drawn)	89.3*	42.9	0.0	4.4	-29.7	.
O=C(O)Cn1cc2c(n1)CCCCC2	1.6	1.0	29.9*	5.2	-6.2	-1.4
Cc1ccc(C)c(NC(=S)NNC(=O)c2csc3c2CCCC3)c1	20.8	15.2	42.1*	6.3	-14.3	3.9
